FLuc counter = firefly luciferase modulation, counter-screen for miR-21 project; P08659; Potency, µM (top dose mostly 57.5 µM), without a hit: at the highest dose activity change, negative = inhibition, most hits filed as inhibitors; hit rate 6.9% among 360,000; purified FLuc, Km substrates, luminescence inhibition;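 also: plate controls were vehicle for no effect and reference inhibitor for full effect; nearly all actives have a fitted effect of over 55% in size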
Target sequence (P08659 whole entry, looked up): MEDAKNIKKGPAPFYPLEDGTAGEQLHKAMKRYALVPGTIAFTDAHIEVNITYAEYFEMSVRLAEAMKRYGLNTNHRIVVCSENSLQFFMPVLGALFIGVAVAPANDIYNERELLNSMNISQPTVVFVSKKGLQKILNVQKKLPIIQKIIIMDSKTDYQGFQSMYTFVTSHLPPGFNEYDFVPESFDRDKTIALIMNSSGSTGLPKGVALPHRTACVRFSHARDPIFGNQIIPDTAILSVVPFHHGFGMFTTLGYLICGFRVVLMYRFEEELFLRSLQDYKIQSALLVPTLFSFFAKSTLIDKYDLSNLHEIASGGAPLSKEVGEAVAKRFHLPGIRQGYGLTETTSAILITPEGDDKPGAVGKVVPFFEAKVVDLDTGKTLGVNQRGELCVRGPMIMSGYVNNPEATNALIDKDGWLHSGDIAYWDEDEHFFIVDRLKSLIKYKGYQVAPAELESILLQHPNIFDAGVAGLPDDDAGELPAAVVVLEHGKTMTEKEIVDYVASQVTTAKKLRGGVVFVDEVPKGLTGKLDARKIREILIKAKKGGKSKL
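Purified P. pyralis luciferase, 10 nM final, with Km-level 10 uM D-luciferin and 10 uM ATP in 50 mM Tris acetate pH 7.5, 10 mM Mg acetate, 0.01% Tween-20, 0.05% BSA; 6-point qHTS titration about 60 µM downward; luminescence read.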
Rab9 prom act = Rab9 promoter activation; Huh7 Rab9 promoter-luciferase reporter, luminescence, 24 h; AID 485297; Potency, µM (titrated, usually from 9.22 µM), for the others: top-dose activation, negative = inhibition, most hits filed as activators; hit rate 2.8% among 320,000; also: % of control where 0% means no effect; nearly all actives have a fitted effect of over 60% in size
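Luciferase signal after 10 min detection reagent at ambient indicates Rab9 promoter upregulation; stably transfected Huh7 cells were treated 24 h with compound in DMSO at 37 °C, 5% CO2.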
SMN2 splice up = SMN2 splice variant enhancement. HEK293 SMN2-luciferase splicing reporter, luminescence, 30-36 h. Potency, µM (doses to about 46.1 µM), without a hit: top-dose activity change, positive = activation, hits mostly activators. hit rate 2.8% among 210,000; also: % of control where 0% means no effect; nearly all actives have a fitted effect of over 55% in size
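HEK293 cells carry an SMN2 […]–luciferase reporter in which exon 7 inclusion puts luciferase in frame. Cells were plated 10-12 h before compound addition, then incubated 30-36 h at 37C. ONE-Glo luminescence was read; sodium butyrate at 4.5 mM final served as control.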
NPC1 promoter act = activates the NPC1 promoter; hit rate 2.4% among 320,000; Potency, µM (series often up to 9.22 µM), for the others: at the highest dose activation, actives largely listed as activators; Huh7 NPC1 promoter luciferase reporter, 24 h; also: % of control where 0% means no effect; nearly all actives have a fitted effect of over 60% in size
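NPC1 promoter–luciferase Huh7 cells; 24 h compound; luminescence.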
ELG1 genotox = inducers of genotoxicity in HEK293T ELG1-luciferase cells; hit rate 1.3% among 330,000; HEK293T ELG1-luciferase reporter, luminescence, 16 h; Potency, µM (top dose mostly 46 µM), for inactives: at the top dose activity change, positive = activation, most hits filed as activators; also: % of control where 0% means no effect; nearly all actives have a fitted effect of over 60% in size
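HEK293T cells expressing luciferase-tagged ELG1 were exposed to compound or DMSO vehicle for 16 hr at 37 °C and 5% CO2. Luciferase activity was then measured with ONE-Glo after 30 min at room temperature.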
ELG1 repair inh = ELG1-dependent DNA repair inhibition; HEK293T ELG1-luciferase reporter, luminescence, 16 h; DNA damage induced by 5-fluorouridine; AID 504467; Potency, µM (highest dose often 46.1 µM), for inactives: at the highest dose activity change, negative = inhibition, actives largely listed as inhibitors; hit rate 2.3% among 330,000; also: % is scaled to controls: 0 for no effect and ±100 for the full control effect; nearly all actives have a fitted effect of over 55% in size
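In this reporter screen, reduction of luminescence relative to DMSO vehicle indicated activity. Compounds and 5-fluorouridine were added together to 2,000 cells per well, incubated for 16 hr at 37 °C, then developed with ONE-Glo.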
* hit, by the source's call; u = inconclusive; x = no result given; [ ] = remark or other dose. Most compounds without a hit are left out; they make up all but 9.4% or so of the library. Calls follow the shape of the dose curve; as a rule, active = well fitted curve in the direction sought with a large enough effect; inconclusive = small, poorly fitted or top-dose-only effect, or another doubt; inactive = no such curve, though single readings can be large; an effect the other way counts as inactive or inconclusive. Potency is read from the fitted curve at half-maximal effect.

SMILES	FLuc counter	Rab9 prom act	SMN2 splice up	NPC1 promoter act	ELG1 genotox	ELG1 repair inh
CCc1ccc(-n2c(=O)c3sc4ccccc4c3n(Cc3cccc(F)c3)c2=O)cc1	-1%	x	-5%	x	x	x
CCc1cccc(C)c1NC(=O)COC(=O)c1c2c(nc3ccccc13)/C(=C\c1cccs1)CCC2	0%	-31%	-4%	-26%	-12%	15µM*
COCCCNC(=O)C1CCCN(c2nn3cc(-c4ccc(C)cc4)nc3s2)C1 (centres undefined)	8.5µM*	x	x	x	x	x
CN(C)CCn1c2c(c(SCC(=O)Nc3ccc(F)cc3F)nc1=O)CCC2	-1%	x	x	x	x	x
CN1/C(=C\C(=O)c2cccnc2)C(C)(C)c2ccccc21	-4%	8%	11%	3%	-4%	0%
Cc1ccc(C(=O)Oc2cc(-c3ccccc3)no2)cc1	-4%	0%	4%	-3%	0%	2%
O=C(NCc1ccncc1)C(=O)NCC(c1ccco1)N1CCN(c2ccccc2)CC1 (centres undefined)	-1%	-11%	-36%	1%	-7%	21µM*
CC(=O)Nc1ccccc1C(F)(F)F	-1%	-1%	x	-4%	-1%	15%
CCS(=O)(=O)Nc1cccc(-c2nc3cccnc3s2)c1	19µM*	u	x	u	4%	u
O=C(O)CCc1c2ccc(=O)c(O)c-2oc2c(O)c(O)ccc12	x	x	-5%[9.22 µM]	x	x	x
CCN(CC)C(=O)CSc1ncnc2c1nnn2-c1ccc(F)cc1	13µM*	-2%	-10%	-1%	2%	6%
COCCn1c(SCC(=O)N2CC(C)OC(C)C2)nc2c([nH]c3ccccc32)c1=O (centres undefined)	1%	9%	x	5%	-5%	-9%
COC(=O)c1oc2ccc(OC)cc2c1N	21µM*	29%	u	13%	12%	u
COc1ccc(-c2nn(-c3ccccc3)cc2C(=O)Nc2ccc(C(=O)O)cc2)cc1OC	4.3µM*	16%	x	18%	16%	u
COc1ccc(C(=O)Nc2ccc(C)c(S(=O)(=O)N3CCCCCC3)c2)cc1	u	-2%	x	-17%	-16%	u
O=c1cc(CSc2nnc(Nc3ccccc3)s2)nc2sccn12	-10%	-5%	u	7%	-13%	u
CCOC(=O)c1ccc(NC(=O)c2nc[nH]c2C(=O)NCCCCNC(=O)c2[nH]cnc2C(=O)Nc2ccc(C(=O)OCC)cc2)cc1	5%	-19%	x	-14%	-6%	u
O=C(CN(c1ccc(F)cc1)S(=O)(=O)c1ccc2c(c1)OCCO2)NCc1ccccc1	7%	3%	-8%	-2%	-1%	-10%
O=C1C2C3C=CC(CC3)C2C(=O)N1c1ccc2c(c1)OCO2 (centres undefined)	17µM*	6%	-16%	0%	1%	u
Cc1cn2c(=O)cc(COc3ccc(NC(=O)COc4ccccc4)cc3)nc2s1	-4%	x	-2%	x	x	x
Cc1ccc(-c2nn(-c3ccccc3)cc2C(=O)Nc2ccc(C(=O)O)cc2)cc1	1.1µM*	u	18µM*	27%	13%	u
O=C(CSc1nnc(NC(=O)Nc2ccccc2)s1)Nc1cccc(F)c1	1.5µM*	x	x	x	x	x
Cc1cccc(-c2nc(C#N)c(NC3CCCCC3)o2)c1	7.6µM*	1.8µM*	10µM*	2.5µM*	u	u
O=C(O)CCc1ccc(S(=O)(=O)Nc2ccccc2C(=O)NCCc2ccccc2)cc1	19µM*	3.2µM*	x	2.2µM*	u	u
Clc1cc2c(c(CSC3=NCN(CC4CC4)CN3)c1)OCOC2	x	x	8%[9.22 µM]	x	x	x
SMILES	FLuc counter	Rab9 prom act	SMN2 splice up	NPC1 promoter act	ELG1 genotox	ELG1 repair inh
CC(=O)c1cccc(NC(=O)C2CCCN(S(=O)(=O)c3cccc4cccnc34)C2)c1 (centres undefined)	-1%	5%	-4%	-2%	-16%	16µM*
Cc1ccccc1-c1nc(-c2ccccn2)no1	0.48µM*	0.45µM*	1.1µM*	u	u	u
O=C(Nc1nccs1)c1sc2ccccc2c1Cl	0.67µM*	1.1µM*	2.5µM*	4µM*	u	u
CC(C)N1CCc2c(sc(NC(=O)c3ccc4ccccc4c3)c2C(N)=O)C1	6µM*	2%	x	-4%	9%	1%
COc1cccc(N(CC(=O)N2CCC(C)CC2)S(=O)(=O)c2ccc(C)cc2)c1	-6%	x	-6%	x	x	x
O=C(Nc1ccc(F)c([N+](=O)[O-])c1)c1ccc2c(c1)OCCO2	6µM*	u	22%	17%	10%	7%
Cc1cc(C(=O)CN2C(=O)c3ccccc3S2(=O)=O)c(C)n1CC1CCCO1 (centres undefined)	7.6µM*	-42%	-68%	-48%	-18%	5.2µM*
Cc1cccc(C)c1NC(=O)CN(C)CC(=O)Nc1sc2c(c1C(N)=O)CCC2	5%	-6%	x	2%	-5%	7.3µM*
COc1ccc(C)cc1NC(c1nnc(-c2ccccc2)o1)c1ccc(F)cc1Cl (centres undefined)	0%	x	-5%	x	x	x
CCn1c(C)nc2c(C)[n+](CC(=O)c3ccc(Br)cc3)ccc21	u	1µM*	7%	1.1µM*	1.8µM*	u
Cc1ccc(C(=O)Nc2nc(-c3ccc(F)cc3)cs2)o1	30µM*	17%	x	13%	-1%	-10%
C[C@H]1Cc2c(COc3ccccc3)nc3c(c2CO1)CN(C(=O)c1ccco1)CC3	x	x	7%[9.22 µM]	x	x	x
O=C(NCC(=O)N1CCN(C/C=C/c2ccccc2)CC1)c1ccc(Br)cc1	x	x	x	x	-4%	21µM*
CSc1ccc(N/N=C(/C#N)S(=O)(=O)C(C)(C)C)cc1	u	-1%	-55%	2%	-12%	18µM*
O=C(NNC(=O)c1ccccc1Cl)c1ccncc1	-9%	-7%	-2%	-2%	0%	u
COc1ccc(Nc2c3c(nc4nncn24)CCC3)cc1Cl	5%	x	-9%	x	x	x
COc1cc2c(cc1OC)CN(CC(=O)Nc1ccccc1C(=O)NC1CC1)CC2	1%	0%	x	0%	1%	-10%
O=C(NCC(c1cccnc1)N1CCc2ccccc2C1)C(=O)Nc1cccc(Cl)c1 (centres undefined)	0%	x	x	x	x	x
Cc1cccc(-n2c(O)c(C=Nc3ccccc3O)c3ccccc3c2=O)n1	1%	1%	x	-2%	-9%	23µM*
CCS(=O)(=O)Nc1ccc(-c2nc3cccnc3s2)cc1	1.7µM*	0.71µM*	x	0.79µM*	u	u
COc1ccccc1NC(=O)C1CCN(C(=O)c2sc3nc[nH]c(=O)c3c2C)CC1	-3%	x	x	x	x	x
C[C@@H]1COC(=O)[C@@H](NC(=O)OCC2c3ccccc3-c3ccccc32)C/C=C\C[C@@H](CC(=O)N(CCO)Cc2ccccc2)C(=O)N1	x	x	x	x	-3%	u
